This is an account of results in PubChem BioAssay (NCATS).

Structures are written as SMILES. Results filed as inconclusive are left out. Where a call stands in place of a potency, no number is given. Activity calls are given as the source filed them. Calls follow the shape of the dose curve; as a rule, active = well fitted inhibition curve with a large enough effect; inconclusive = small, poorly fitted or top-dose-only effect; inactive = flat fitted curve, though single readings scatter.
Potency is read from the fitted curve at half-maximal effect.

The first test relates to CP192. Kind of test: qHTS profiling for inhibitors of Plasmodium falciparum proliferation (AID 504749). Also: nearly all actives have a fitted effect of over 60% in size. The note with it: P. falciparum in erythrocytes, SYBR Green DNA, 72 h; series mostly up to 28.7 µM. Summed up:
(§1)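 SYBR Green fluorescence (ex 485 nm, em 535 nm) reports parasite DNA after 72 h compound exposure of infected red cells at 0.3% parasitemia, 2.5% hematocrit; signal normalized to 0.29 uM artemisinin and vehicle wells.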
(In general: qHTS replaces the single test concentration by a dilution series.)
For the compound `CN(C)c1ccc(C(=C2C=CC(=[N+](C)C)C=C2)c2ccccc2)cc1`, the Potency entry was “inactive”.
In the case of `O=C(OCc1ccccc1)c1ccccc1`, the Potency entry is “inactive”.
On the same count and under the same terms, to `Nc1ccc(C(=O)O)c(O)c1` belongs “inactive”; to `O=C(/C=C/c1ccccc1)NCCO`, “inactive”.
`O=C1CN(/N=C/c2ccc(-c3ccc([N+](=O)[O-])cc3)o2)C(=O)N1`: the Potency entry was “inactive”.
On the same count and under the same terms, to `CCCCCCCCCCCCCCCCCC(=O)O` belongs “inactive”; to `O=C(O)c1cc(O)c(O)c(O)c1`, “inactive”; to `C[S+](CC[C@H](N)C(=O)O)C[C@H]1O[C@@H](n2cnc3c(N)ncnc32)[C@H](O)[C@@H]1O` (stereo not given in full), “inactive”.
The same measure, in the same setting: to `CCOC(=O)c1ccccc1O` belongs “inactive”; to `COc1cc(/C=C/C(=O)N2CCN(CC(=O)N3CCCC3)CC2)cc(OC)c1OC`, “inactive”.
Still for that read-out and setting: with `Nc1cc(-c2ccncc2)c[nH]c1=O` the entry was “inactive”; with `NC(=O)C(c1ccccc1)(c1ccccc1)[C@@H]1CCN(CCc2ccc3c(c2)CCO3)C1`, “inactive”; with `CCCC(=O)OC[C@@H](OC(=O)CCC)[C@@H](OC(=O)CCC)[C@H](Cn1c2nc(=O)[nH]c(=O)c-2nc2cc(C)c(C)cc21)OC(=O)CCC`, “inactive”.
For `c1ccc2sc(SN3CCOCC3)nc2c1`, the Potency entry is “inactive”.
On the same count and under the same terms, to `Cc1nc2ccccc2n1Cc1ccc(Cl)cc1` belongs “inactive”; to `Clc1ccccc1-c1nc(-c2ccncc2)no1`, “inactive”.
Still for that read-out and setting: to `CCOc1ccc2nc(S(N)(=O)=O)sc2c1` belongs “inactive”.
For `CN1[C@@H]2CC[C@H]1CC(OC(c1ccccc1)c1ccccc1)C2` (stereo not given in full), the Potency entry is “inactive”.
Still for that read-out and setting: to `O=C(O)/C=C/C(O)c1ccc(Cl)cc1` (stereo not given) belongs “inactive”; to `Oc1c(Br)cc(Br)c2cccnc12`, “inactive”; to `Cc1ccc(C(=O)c2ccc(CC(=O)O)n2C)cc1`, “inactive”.
Same read-out and setting: with `O=C(CCN1CCN(CCO)CC1)N1c2ccccc2Sc2ccc(C(F)(F)F)cc21` the entry was “inactive”; with `Cc1cc(O)c2ccccc2c1O`, “inactive”; with `COc1ccc(-c2cc(=S)ss2)cc1`, “inactive”.
As to `CN1[C@@H]2CC[C@H]1CC(OC(=O)C(CO)c1ccccc1)C2` (stereo not given in full), the Potency result is “inactive”.
As to `CCCSc1ccc2nc(NC(=O)OC)[nH]c2c1`, the Potency result was “inactive”.
Still for that read-out and setting: with `O=C(O)[C@H](CC(=O)N1C[C@H]2CCCC[C@H]2C1)Cc1ccccc1` the entry was “inactive”; with `C=C(Nc1ccc(OCC)cc1)Nc1ccc(OCC)cc1`, “inactive”.
The same measure, in the same setting: with `CC(=O)[C@]1(O)Cc2c(O)c3c(c(O)c2[C@@H](O[C@H]2C[C@H](N)[C@H](O)[C@H](C)O2)C1)C(=O)c1c(O)cccc1C3=O` the figure was 13.5 µM (active); with `CC(N)C(=O)OC(C)(C)Cc1ccc(Cl)cc1` (stereo not given), “inactive”.

Another test concerns CP194. The test is described as above. As to conditions: P. falciparum in erythrocytes, SYBR Green DNA, 72 h; series mostly up to 28.7 µM. Summed up:
as §1
Take `O=C(OCc1ccccc1)c1ccccc1`: the Potency entry was “inactive”.
The same measure, in the same setting: to `Nc1ccc(C(=O)O)c(O)c1` belongs “inactive”; to `O=C(/C=C/c1ccccc1)NCCO`, “inactive”.
On the same count and under the same terms, with `O=C1CN(/N=C/c2ccc(-c3ccc([N+](=O)[O-])cc3)o2)C(=O)N1` the entry was “inactive”.
As for `CCCCCCCCCCCCCCCCCC(=O)O`, the Potency result is “inactive”.
Turning to `O=C(O)c1cc(O)c(O)c(O)c1`, the Potency entry is “inactive”.
Regarding `C[S+](CC[C@H](N)C(=O)O)C[C@H]1O[C@@H](n2cnc3c(N)ncnc32)[C@H](O)[C@@H]1O` (stereo not given in full), the Potency result is “inactive”.
As to `CCOC(=O)c1ccccc1O`, the Potency entry is “inactive”.
The same measure, in the same setting: to `COc1cc(/C=C/C(=O)N2CCN(CC(=O)N3CCCC3)CC2)cc(OC)c1OC` belongs “inactive”; to `Nc1cc(-c2ccncc2)c[nH]c1=O`, “inactive”.
Consider `O=C(O)c1ccccc1Nc1cccc(C(F)(F)F)c1`, for which the Potency result was “inactive”.
On to `CCCC(=O)OC[C@@H](OC(=O)CCC)[C@@H](OC(=O)CCC)[C@H](Cn1c2nc(=O)[nH]c(=O)c-2nc2cc(C)c(C)cc21)OC(=O)CCC`, for which the Potency result is “inactive”.
The same measure, in the same setting: with `c1ccc2sc(SN3CCOCC3)nc2c1` the entry was “inactive”.
Turning to `Clc1ccccc1-c1nc(-c2ccncc2)no1`, the Potency result was “inactive”.
On the same count and under the same terms, to `CCOc1ccc2nc(S(N)(=O)=O)sc2c1` belongs “inactive”.
For the compound `O=C(O)/C=C/C(O)c1ccc(Cl)cc1` (stereo not given), the Potency result was “inactive”.
As for `Oc1c(Br)cc(Br)c2cccnc12`, the Potency entry was “inactive”.
As to `Cc1ccc(C(=O)c2ccc(CC(=O)O)n2C)cc1`, the Potency result is “inactive”.
The same measure, in the same setting: to `Cc1cc(O)c2ccccc2c1O` belongs “inactive”; to `COc1ccc(-c2cc(=S)ss2)cc1`, “inactive”; to `CN1[C@@H]2CC[C@H]1CC(OC(=O)C(CO)c1ccccc1)C2` (stereo not given in full), “inactive”.
On the same count and under the same terms, with `O=C(O)[C@H](CC(=O)N1C[C@H]2CCCC[C@H]2C1)Cc1ccccc1` the entry was “inactive”; with `C=C(Nc1ccc(OCC)cc1)Nc1ccc(OCC)cc1`, “inactive”; with `CC(=O)[C@]1(O)Cc2c(O)c3c(c(O)c2[C@@H](O[C@H]2C[C@H](N)[C@H](O)[C@H](C)O2)C1)C(=O)c1c(O)cccc1C3=O`, 13.5 µM (active).

The test system of another test is CP201. Described as above. As to conditions: P. falciparum in erythrocytes, SYBR Green DNA, 72 h; series mostly up to 28.7 µM. Summed up: as §1
Consider `O=C(OCc1ccccc1)c1ccccc1`, for which the Potency entry is “inactive”.
Still for that read-out and setting: to `Nc1ccc(C(=O)O)c(O)c1` belongs “inactive”.
Regarding `O=C(/C=C/c1ccccc1)NCCO`, the Potency entry was “inactive”.
In the case of `CCCCCCCCCCCCCCCCCC(=O)O`, the Potency entry is “inactive”.
In the case of `O=C(O)c1cc(O)c(O)c(O)c1`, the Potency result was “inactive”.
Regarding `C[S+](CC[C@H](N)C(=O)O)C[C@H]1O[C@@H](n2cnc3c(N)ncnc32)[C@H](O)[C@@H]1O` (stereo not given in full), the Potency entry is “inactive”.
Regarding `CN1[C@@H](CC(=O)c2ccccc2)CCC[C@H]1C[C@H](O)c1ccccc1`, the Potency entry was “inactive”.
On the same count and under the same terms, with `CCOC(=O)c1ccccc1O` the entry was “inactive”; with `COc1cc(/C=C/C(=O)N2CCN(CC(=O)N3CCCC3)CC2)cc(OC)c1OC`, “inactive”.
For the compound `Nc1cc(-c2ccncc2)c[nH]c1=O`, the Potency entry was “inactive”.
Turning to `O=C(O)c1ccccc1Nc1cccc(C(F)(F)F)c1`, the Potency entry is “inactive”.
Still for that read-out and setting: with `CCCC(=O)OC[C@@H](OC(=O)CCC)[C@@H](OC(=O)CCC)[C@H](Cn1c2nc(=O)[nH]c(=O)c-2nc2cc(C)c(C)cc21)OC(=O)CCC` the entry was “inactive”; with `c1ccc2sc(SN3CCOCC3)nc2c1`, “inactive”; with `Clc1ccccc1-c1nc(-c2ccncc2)no1`, “inactive”.
The same measure, in the same setting: to `CCOc1ccc2nc(S(N)(=O)=O)sc2c1` belongs “inactive”; to `O=C(O)/C=C/C(O)c1ccc(Cl)cc1` (stereo not given), “inactive”; to `Oc1c(Br)cc(Br)c2cccnc12`, “inactive”.
Take `Cc1ccc(C(=O)c2ccc(CC(=O)O)n2C)cc1`: the Potency result was “inactive”.
The same measure, in the same setting: with `O=C(CCN1CCN(CCO)CC1)N1c2ccccc2Sc2ccc(C(F)(F)F)cc21` the entry was “inactive”.
As to `Cc1cc(O)c2ccccc2c1O`, the Potency result is “inactive”.
On to `COc1ccc(-c2cc(=S)ss2)cc1`, for which the Potency result is “inactive”.
Same read-out and setting: with `CN1[C@@H]2CC[C@H]1CC(OC(=O)C(CO)c1ccccc1)C2` (stereo not given in full) the entry was “inactive”; with `CCCSc1ccc2nc(NC(=O)OC)[nH]c2c1`, “inactive”.
For `O=C(O)[C@H](CC(=O)N1C[C@H]2CCCC[C@H]2C1)Cc1ccccc1`, the Potency result was “inactive”.
Regarding `O=c1[nH]c2ccccc2n1CCCN1CCN(C(c2ccccc2)c2ccccc2)CC1`, the Potency entry was “inactive”.
Consider `C=C(Nc1ccc(OCC)cc1)Nc1ccc(OCC)cc1`, for which the Potency result is “inactive”.
